Compounds without any hit were thinned out: in the full panel of roughly 79,000, 15% have a hit. Unmarked numbers belong to inactive results. Active and inactive are the calls of the source. No stated cut-off is given here; in the data, active means growth inhibition above about 70%; inactive means the rest.
Experiments:
[1] = NCI Yeast Anticancer Drug Screen. Data for the rad50 strain (AID 155);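 further: 0% = growth of vehicle-only cultures of the same strain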; conditions: S. cerevisiae rad50 strain growth inhibition, stronger effect = higher value
Procedure, shortened: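 Cells are treated with compound, grown, and their growth is then scored against vehicle-only cultures of the same repair-deficient yeast strain.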

[2] = NCI Yeast Anticancer Drug Screen. Data for the mec2-1 strain (AID 157); conditions: S. cerevisiae mec2-1 strain, stronger effect = higher value
Procedure, shortened: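 Yeast mec2-1 mutant treated with compound. Readout: growth inhibition vs vehicle controls.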

[3] = NCI Yeast Anticancer Drug Screen. Data for the cln2 rad14 strain (AID 165);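 further: 0% = growth equal to vehicle treated cultures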; conditions: S. cerevisiae cln2 rad14 strain, stronger effect = higher value
Procedure, shortened: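 cln2 rad14 yeast strain; compound exposure; growth inhibition read vs vehicle controls.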

[4] = NCI Yeast Anticancer Drug Screen. Data for the bub3 strain (AID 167); conditions: S. cerevisiae bub3 mutant strain, stronger effect = higher value
Procedure, shortened: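 Part of a panel of yeast mutants defective in DNA damage repair or cell cycle regulation. Each strain is grown with compound, and inhibition is calculated relative to solvent-treated cultures.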

[5] = NCI Yeast Anticancer Drug Screen. Data for the mlh1 rad18 strain (AID 175); conditions: S. cerevisiae mlh1 rad18 strain growth inhibition, stronger effect = higher value
Procedure, shortened: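 Yeast w/ defined DNA-repair lesions; compound exposure; growth vs vehicle controls → % inhibition.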

[6] = NCI Yeast Anticancer Drug Screen. Data for the sgs1 mgt1 strain (AID 161);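 further: 0% = growth of cultures given vehicle only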; conditions: S. cerevisiae sgs1 mgt1 strain, stronger effect = higher value
Procedure, shortened: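 Test agents were incubated with a DNA-repair-mutant yeast strain. Growth was then read and compared against vehicle-treated controls.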

[7] = at 5.0 µM (retest, dose inferred, filed as 0.5)
[8] = at 50.0 µM (retest, dose inferred, filed as 5.0)

Row | SMILES | growth inhibition [1, 7] | growth inhibition [1, 8] | growth inhibition ([1]; at 50.0 µM) | growth inhibition [2, 7] | growth inhibition [2, 8] | growth inhibition ([2]; at 50.0 µM) | growth inhibition [3, 7] | growth inhibition [3, 8] | growth inhibition ([3]; at 50.0 µM) | growth inhibition [4, 7] | growth inhibition [4, 8] | growth inhibition ([4]; at 50.0 µM) | growth inhibition [5, 7] | growth inhibition [5, 8] | growth inhibition ([5]; at 50.0 µM) | growth inhibition [6, 7] | growth inhibition [6, 8] | growth inhibition ([6]; at 50.0 µM)
1 | COc1cc(F)ccn1 | 2% | 0% | -4.75% | 5% | 4% | -11.4% | 1% | 4% | 12.8% | -2% | -4% | 46% | -4% | -3% | -18.2% | – | – | –
2 | O=NNc1ncccc1OCc1ccccc1 | 9% | 6% | 56.9% | 6% | 6% | 25.6% | 7% | 9% | 3.2% | 10% | 13% | -2.9% | 9% | 15% | 17.8% | – | – | –
3 | CC1(c2ccccc2)Nc2ccccc2C1=Nc1ccccc1 (stereo unspecified) | -1% | 34% | 93.5% (active) | -4% | 30% | 97.7% (active) | -8% | 75% (active) | 97.2% (active) | -7% | 77% (active) | 95.8% (active) | -2% | 86% (active) | 97.3% (active) | – | – | –
4 | O=C(O)c1ccc(C(=O)c2ccccc2C(=O)O)cc1 | -3% | -4% | 99.3% (active) | -5% | -2% | 99.7% (active) | -2% | -7% | 98.5% (active) | – | – | – | 1% | 0% | 99.3% (active) | -1% | -1% | 99.4% (active)
5 | O=C1OC(CC(=O)c2ccccc2Cl)C(Cl)=C1Cl (stereo unspecified) | 6% | 33% | 38.1% | 7% | 35% | 12.6% | 16% | 30% | 46.6% | 1% | 37% | -0.55% | 23% | 62% | 65.7% | – | – | –
6 | Cc1cc(Cl)c2c(c1)C(=O)/C(=C/c1ccc(Cl)cc1)O2 | 5% | 99% (active) | 88.3% (active) | 18% | 99% (active) | 90% (active) | 26% | 99% (active) | 89.2% (active) | – | – | – | 13% | 99% (active) | 85.3% (active) | -17% | 99% (active) | 84.1% (active)
7 | Cc1ccc2[nH]c3c(c2c1)CCC/C3=N/N=C(N)N | 26% | 93% (active) | 63% | 14% | 100% (active) | 83% (active) | – | – | – | 21% | 99% (active) | 89.2% (active) | 29% | 97% (active) | 90.8% (active) | 24% | 99% (active) | 90.8% (active)
8 | O=P1(NCC2CCCO2)OCC2(CO1)COP(=O)(NCC1CCCO1)OC2 (stereo unspecified) | 99% (active) | 95% (active) | 47.3% | 100% (active) | 98% (active) | 99.6% (active) | – | – | – | 99% (active) | 97% (active) | 98.5% (active) | 100% (active) | 96% (active) | 98.7% (active) | 100% (active) | 98% (active) | 99% (active)
9 | COc1ccc(-c2cc(-c3ccc4c(c3)CC(C)O4)nc(N)n2)cc1 (stereo unspecified) | 20% | 1% | 90.8% (active) | 0% | -14% | 90.8% (active) | – | – | – | 19% | 15% | 88.7% (active) | -16% | -19% | 88.7% (active) | 20% | 3% | 91.2% (active)
10 | CC(=O)OCC1OC(n2ncc3c(Sc4c([N+](=O)[O-])ncn4C)ncnc32)C(OC(C)=O)C1OC(C)=O (stereo unspecified) | 23% | 99% (active) | 99.3% (active) | 25% | 100% (active) | 99.4% (active) | 2% | 99% (active) | 99.4% (active) | 16% | 99% (active) | 99% (active) | 18% | 99% (active) | 98.8% (active) | – | – | –
11 | CC(=O)N(C1=C(Cl)C(=O)c2ccccc2C1=O)c1ccc(C)cc1 | 99% (active) | 99% (active) | 99.5% (active) | 100% (active) | 100% (active) | 99.5% (active) | 100% (active) | 98% (active) | 94% (active) | – | – | – | 100% (active) | 100% (active) | 99.5% (active) | 100% (active) | 100% (active) | 99.6% (active)
12 | CS(=O)(=O)OCCN(CCOS(C)(=O)=O)c1ccc(C=Nc2cccc(Br)c2)c(Cl)c1 | 1% | 22% | 41.5% | -3% | 1% | -2.3% | – | – | – | 0% | 1% | 6.85% | 5% | 36% | 68.5% | -3% | 12% | 2.5%
13 | O=C(O)C(O)C(O)C(O)C(O)CO.[Ag] (stereo unspecified) | 99% (active) | 98% (active) | 99.2% (active) | 99% (active) | 99% (active) | 99.3% (active) | – | – | – | 99% (active) | 98% (active) | 99.3% (active) | 99% (active) | 98% (active) | 99% (active) | 99% (active) | 99% (active) | 99.5% (active)
14 | O=C(COC(=O)C(c1ccccc1)c1ccccc1)c1ccc(Br)cc1 | -2% | 28% | 45.9% | -1% | 23% | 11% | -5% | 28% | 11.1% | – | – | – | -1% | 27% | 20.9% | 0% | 35% | -4.25%
15 | CC(=O)Oc1ccc(/C=C2\N=C(c3ccccc3)OC2=O)c(OC(C)=O)c1 | 4% | 75% (active) | 15.3% | 1% | 55% | 4.25% | 2% | 37% | 25.8% | – | – | – | 0% | 77% (active) | 1.05% | -4% | 36% | 10.8%
16 | Nc1ncnc2c1ncn2C1OCC(OCc2ccccc2)C(OCc2ccccc2)C1OCc1ccccc1 (stereo unspecified) | 9% | 99% (active) | 98.3% (active) | -25% | 100% (active) | 96% (active) | – | – | – | 13% | 99% (active) | 97.5% (active) | -4% | 99% (active) | 98.1% (active) | 13% | 98% (active) | 99.2% (active)
17 | O=S(=O)(c1ccccc1)C1CN=NC1c1ccccc1 (stereo unspecified) | 4% | 79% (active) | 84.2% (active) | -16% | 97% (active) | 97.7% (active) | -2% | 69% | 93.5% (active) | 6% | 98% (active) | 87.8% (active) | 30% | 97% (active) | 97% (active) | -7% | 98% (active) | 73.6% (active)
18 | CCCCCCCCCCCC[n+]1ccc(C)cc1 | 33% | 99% (active) | 98.2% (active) | 76% (active) | 100% (active) | 99.2% (active) | 20% | 99% (active) | 96.8% (active) | – | – | – | 18% | 99% (active) | 98.3% (active) | 33% | 99% (active) | 99% (active)
19 | Cc1cc2c(cc1O)CC[C@@H]1[C@@H]2CC[C@]2(C)[C@@H](O)CC[C@@H]12 | -29% | -27% | 38.5% | -25% | -16% | 35.2% | -9% | -17% | 50.2% | -42% | -29% | 37.5% | -35% | -22% | 50% | – | – | –
20 | Clc1nnc(Cl)s1 | 3% | 36% | 29.1% | 8% | 54% | 21.6% | 1% | 9% | 25.9% | 5% | 72% (active) | 23.9% | 5% | 53% | 18.9% | 2% | 67% | 19.4%
21 | CN=S(=O)(OCCCCCCCCCOS(=O)(=NC)c1ccc(C)cc1)c1ccc(C)cc1 (stereo unspecified) | 17% | 12% | 42.5% | 14% | 6% | 70% (active) | – | – | – | 20% | 20% | -35.3% | 18% | 11% | -80.8% | 16% | 15% | 19.7%
